Assay: small GTPase nucleotide-binding inhibition, multiplex panel – biochemical, round 1 SAR, Mg buffer, multiplex flow cytometry, selectivity assay for Cdc42 probe extension project, SAR follow-up (AID 588477)
Conditions: GST-GTPase beads, Bodipy-GTP binding, Ras constitutively active; series mostly up to 100 µM; percent response (remaining binding): at the top concentration;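 active = valid curve fit with half-effect dose at most 10 µM and total binding change across doses of 30 points or more; inactive = the rest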

Percent response (remaining binding), inactive:
O=C(C#Cc1ccccc1)c1cccc([N+](=O)[O-])c1 28.2%, NS(=O)(=O)c1ccc(N2N=C(c3ccccc3)CC2c2ccccc2)cc1 (stereo not drawn) 29.9%, COc1ccc(C2CC(c3ccccc3)=NN2c2ccc(S(N)(=O)=O)cc2)cc1 (stereo not drawn) -36.9%

From PubChem BioAssay AID588477 (NMMLSC, 2011)
